# Measurements taken from PubChem BioAssay AID1481 (The Scripps Research Institute Molecular Screening Center, 2009).
# “And” between values parts separate entries of the source, which are not always exact repeats. Equal entries are not always repeated. Screen size: about 220,000 compounds; about 920 (0.42%) were called active. This is one part of a sample in which actives are shown more often than they occur. No stated cut-off is given here; in the data, active means inhibition above about 15%; inactive means the rest.
# Target: Transitional endoplasmic reticulum ATPase (Homo sapiens) (UniProt P55072)
# Sequence (P55072 whole entry, looked up): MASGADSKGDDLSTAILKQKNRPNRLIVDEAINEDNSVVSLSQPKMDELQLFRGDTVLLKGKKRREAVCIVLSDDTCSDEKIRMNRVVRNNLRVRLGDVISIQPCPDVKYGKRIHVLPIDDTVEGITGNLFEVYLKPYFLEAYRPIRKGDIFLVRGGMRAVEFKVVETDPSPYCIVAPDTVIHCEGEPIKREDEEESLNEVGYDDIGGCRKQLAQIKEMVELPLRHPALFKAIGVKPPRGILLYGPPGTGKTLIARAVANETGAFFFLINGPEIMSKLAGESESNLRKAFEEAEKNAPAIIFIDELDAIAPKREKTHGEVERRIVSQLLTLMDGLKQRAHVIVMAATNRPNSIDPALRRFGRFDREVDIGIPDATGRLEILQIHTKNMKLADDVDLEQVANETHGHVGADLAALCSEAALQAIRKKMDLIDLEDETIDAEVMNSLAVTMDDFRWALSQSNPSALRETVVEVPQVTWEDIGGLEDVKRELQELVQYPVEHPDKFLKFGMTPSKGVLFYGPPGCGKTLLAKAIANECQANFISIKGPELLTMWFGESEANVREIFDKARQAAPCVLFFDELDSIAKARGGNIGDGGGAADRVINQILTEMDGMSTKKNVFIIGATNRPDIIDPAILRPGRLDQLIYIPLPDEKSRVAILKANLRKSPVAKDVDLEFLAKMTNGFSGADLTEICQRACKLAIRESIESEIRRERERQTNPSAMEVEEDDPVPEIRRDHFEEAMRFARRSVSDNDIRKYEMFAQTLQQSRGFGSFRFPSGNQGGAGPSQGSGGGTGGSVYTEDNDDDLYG
# Assay: p97 ATP hydrolysis blockers – biochemical, primary screen (AID 1481);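 further: 0% = DMSO vehicle and 100% = wells lacking enzyme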
# Details: recombinant p97 ATPase, Kinase-Glo ATP luminescence, 3 h; at 8 µM; active compounds read high
row,Structure (SMILES),inhibition
1,COc1ccc(/C=N/N=C2/C(=O)Nc3ccccc32)cc1O,-3.95% (inactive)
2,CCC(C)CN1CCC(CO)(Cc2ccccc2Cl)CC1 (centres undefined),-5.42% (inactive)
3,O=C(CN1CCN(c2ccc(O)cc2)CC1)Nc1cc(S(=O)(=O)N2CCOCC2)ccc1Cl,6.43% (inactive)
4,Cc1cc(C)c2c(n1)nn1c(N3CCOCC3)cc(C)nc21,5.86% (inactive)
5,COC(=O)c1scc(S(=O)(=O)C(C)(C)C)c1-n1cccc1,3.92% (inactive)
6,Cc1nc2cccnc2nc1C,5.4% (inactive)
7,C#CCOCCOCCOCCNc1nc(N2CCN(C(=O)[C@H](CCCCN)n3cc([C@@H](N)C(C)CC)nn3)CC2)nc(N2CCN(C(=O)[C@H](Cc3ccc(O)cc3)n3cc([C@@H](N)C(C)CC)nn3)CC2)n1 (some centres undefined),13.3% (inactive)
8,COc1cc(C(=O)Nn2c(O)c(C3=c4ccccc4=NC3=O)sc2=S)ccc1O,4.86% (inactive)
9,Cc1cc(Nc2ccc(N3CCOCC3)cc2)c2cccc(C)c2n1,4.03% (inactive)
10,Cc1ccc(C(=O)NC2CC(C)(C)NC(C)(C)C2)c(C)c1,-2.82% (inactive)
11,N#Cc1ccsc1NC(=O)CN1CCN(S(=O)(=O)c2cc(Cl)ccc2Cl)CC1,1.72% (inactive)
12,CCCc1nc2c(c(=O)c3ccccc3n2C)c(=O)n1-c1cc(C)cc(C)c1,1.03% (inactive)
13,O=C(NNC(=S)Nc1ccccc1)c1cccc(S(=O)(=O)N2CCOCC2)c1,15.6% (active)
14,O=C(Nc1ccccc1Cl)/C(Cl)=C(\Cl)S(=O)c1ccccc1 (centres undefined),20% (active)
15,Cc1cc(C)n2nc(C(=O)NC(C)(C)C)nc2n1,-8.48% (inactive)
16,O=[N+]([O-])c1cc(Cl)cc(/C=N/NC(=S)Nc2cc(S(=O)(=O)N3CCOCC3)ccc2Cl)c1O,14.6% (active)
17,O=C(CCCn1c(=O)[nH]c2cc(Cl)ccc2c1=O)NCCN1CCN(c2ccccc2)CC1,1.79% (inactive)
18,O=C(N/N=C/c1ccccc1O)/C(=C/c1ccccc1)CCO,2.01% (inactive)
19,O=C(NC(=O)N1CCOCC1)c1ccccc1,5.31% (inactive)
20,C=CCOc1c(Br)cc(/C=N\n2nnnc2N)cc1OC,-2.19% (inactive)

row,Structure (SMILES),inhibition
1,Nc1ccc2nc3c(=O)[nH]c(=S)[nH]c3nc2c1,39.2% (active)
2,CC(C(=O)O)n1cnc2sc3c(c2c1=O)CCCC3 (centres undefined),19.5% (active)
3,Cc1nnc2n1N=C(c1ccc3c(c1)NC(=O)CO3)CS2,4.3% (inactive)
4,Oc1ccc2ccccc2c1C=Nc1ccccc1,4.59% (inactive)
5,Cc1nc(-c2ccccc2)sc1-c1nnc(C2CC2)o1,-11.7% (inactive)
6,COc1nc(N(C)C)nc(N2CC(=O)N(CCNS(=O)(=O)c3ccc(C)cc3)C2=N)n1,5.1% (inactive)
7,Oc1c(C=Nc2cccc3nsnc23)ccc2ccccc12,40.4% (active)
8,CC(C)CNC(=O)/C=C/C(=O)O,1.63% (inactive) and 0.6% (inactive)
9,COc1ccc(-c2[nH]ncc2/C=N/NC(=O)c2cc(Br)ccc2O)c(OC)c1,19.8% (active)
10,CCc1nc2sc3c(Cl)ncnc3c2c2c1CCCC2,6.87% (inactive)
11,O=C(CN1CCCCC1)Nc1ccccc1Cl,-2.65% (inactive)
12,COc1ccnc(Oc2ccccc2)c1-c1ncn[nH]1,2.16% (inactive)
13,CCOc1c(Br)cc(/C=C2\C(=O)N(CCC#N)N=C2C)cc1OC,26.9% (active)
14,Cc1ccc(C(=O)N/C(=C/c2cccs2)C(=O)N2CCCCC2)cc1,1.51% (inactive)
15,O=C(Nc1cccc(F)c1)c1coc(=O)c(Br)c1,-1.08% (inactive)
16,CCC1CCCCN1S(=O)(=O)Cc1ccccc1Cl (centres undefined),2.1% (inactive)
17,Clc1ccc(C2=CSC3=Nc4cccc5cccc(c45)N23)cc1,33% (active)
18,O=C(COc1ccc(/C=N/NS(=O)(=O)c2ccccc2)cc1)NCCc1ccccc1,0.13% (inactive)
19,C/C(CCc1ccccc1)=N\NC(=O)c1ccc(CN2CCOCC2)cc1,6.17% (inactive)
20,N=c1c2c3c(sc2ncn1N)CCCC3,5.38% (inactive)

row,Structure (SMILES),inhibition
1,C=CCc1cccc2cc(C(=O)NC3CCCC3)c(=O)oc12,1.22% (inactive)
2,CCc1nn(CCCN2CCN(c3cccc(Cl)c3)CC2)c(=O)n1CCOc1ccccc1,-5.07% (inactive)
3,COc1ccccc1N1CCN(C(=O)C(=O)N/N=C/c2ccccc2F)CC1,0.1% (inactive)
4,Nc1nnnn1/N=C/c1cc([N+](=O)[O-])ccc1O,1.03% (inactive)
5,Brc1ccc(-c2csc(N/N=C/c3cccnc3)n2)cc1,0.38% (inactive)
6,O=[N+]([O-])c1cc([N+](=O)[O-])c2cccnc2c1O,-0.5% (inactive)
7,O=C(c1nnc(-c2ccc(Cl)cc2)o1)C1CCCC1,-6.78% (inactive)
8,O=C(/C=C/c1ccc2c(c1)OCCO2)c1ccc(O)cc1,9.09% (inactive)
9,COc1ccccc1-n1c(SCC(=O)O)nc2sc3c(c2c1=O)CCC3,-1.29% (inactive)
10,CCOc1ccc(/C=N/Nc2nncc(-c3ccccc3)n2)cc1OC,0.88% (inactive)
11,COc1ccc(NC(=O)/C(Cl)=C(/Cl)S(=O)Cc2ccc(C)cc2)cn1 (centres undefined),10.7% (inactive)
12,C=CCNC(=O)CSc1nc2scc(-c3ccco3)c2c(=O)n1CC=C,6.86% (inactive)
13,Cc1[nH][nH]c(=O)c1C(c1ccc2c(c1)OCO2)c1c(C)[nH][nH]c1=O,-1.45% (inactive)
14,CN(C)C=NC(=O)c1cccn1-c1ncc(C(F)(F)F)cc1Cl,-5.69% (inactive)
15,N#CC1=C(N)Oc2n[nH]c(CSc3ccccc3)c2C12C(=O)Nc1ccccc12 (centres undefined),7.12% (inactive)
16,CCCCN1C(=O)/C(=C(/C#N)C(N)=O)c2ccccc21,1.92% (inactive)
17,COc1ccccc1C(=O)Nc1nc2nc(-c3ccccc3)cc(=O)n2[nH]1,14.8% (active)
18,Cc1[nH][nH]c(=O)c1C(c1ccc(-c2ccc(Cl)cc2)o1)c1c(C)[nH][nH]c1=O,18.4% (active)
19,CCN(c1ccccc1)S(=O)(=O)c1ccc2[nH]c(=O)[nH]c2c1,5.66% (inactive)
